# Laboratory results reported in PubChem BioAssay (NCI).
# This is part of a sample that, as a whole, favours compounds with a hit. Of some 83,000 tested, about 20% had one in any assay.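 Compound tested at a single concentration for 48 hours in 96-well plates; a percent growth value below 10 was scored as active.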 A number with no mark means an inactive call. Active and inactive are the calls of the source.
# System: MDA-MB-468 breast
# Assay: NCI-60 one-dose screen, 48 h (100 = growth as untreated, 0 = no growth, -100 = all killed)
# Conditions: 10 µM unless noted
row,SMILES,growth
1,C=C1C(=O)O[C@H]2[C@H]1CC/C(COC(=O)NCCCCCCCCNC(=O)OC/C1=C/CC[C@@]3(C)O[C@H]3[C@H]3OC(=O)C(=C)[C@@H]3CC1)=C\CC[C@@]1(C)O[C@@H]21,-46.1% (active)
2,COc1cccc(/C(C#N)=C/c2nc3c(N4CCOCC4)nc(Cl)nc3n2C)c1,-63% (active)
3,O=C1Nc2c(c(=O)n(-c3ccccc3)c3ccccc23)C(c2ccc(Cl)cc2)N1 (stereo not given),119%
4,O=C(/C=C/c1sc(Cl)nc1Cl)c1ccc(Br)cc1,63.2%
5,Cc1cccc(-c2nnc(SCC(=O)Nc3ncc(Cc4ccccc4)s3)n2N2C(=O)CSC2=S)c1,62.1%
6,CCCCCCCCCCC1CO1 (stereo not given),94.1%
7,CC(=O)C1=C(C)NC(SCc2nnc(-c3ccc(C)cc3)o2)=NC1c1ccc(F)cc1 (stereo not given),93.4%
8,CNCCNc1nc2ccccc2c2c(=O)c3cccc(C)c3sc12,-14.9% (active)
9,CC(C)(C)C(=O)OCOP(=O)(OCOC(=O)C(C)(C)C)C1CC(O)N(O)C1=O (stereo not given),61%
10,Cc1cc(N(CCCNc2ccnc3cc(Cl)ccc23)Cc2ccccn2)nc(N2CCOCC2)n1,78.8%
11,Oc1c(Cl)cc(Oc2cc(Cl)c(O)c(CN3CCOCC3)c2)cc1CN1CCOCC1,84%
12,COc1ccc(C2CC(=O)c3c(O)c(OC)c(OC)c(OC)c3O2)c(O)c1 (stereo not given),-3.61% (active)
13,CC(C)OC(C(=O)O)c1ccccc1 (stereo not given),113%
14,CC1=C(C(=O)OCC2CCN(C(=O)OC(C)(C)C)CC2)[C@H](c2cccc(Br)c2)C2=C(CC(C)(C)CC2=O)N1,29.7%
15,COc1ccc(-c2nn(-c3cccc(Cl)c3)cc2-c2cc(-c3ccc(Br)cc3)nc(N)n2)cc1,95%
16,CCOc1ccccc1CN1CCc2nc3cc(C(C)(C)C)[nH]n3c(=O)c2C1,105%
17,COc1cc(/C=N/Nc2ccccc2F)cc(OC)c1OC,97%
18,CCc1ccc(Oc2c(-c3ccc(OCCc4cccc(C(F)(F)F)c4)cc3O)n[nH]c2C(F)(F)F)cc1,22.5%
19,N#CC1=C(N)Oc2c(ccc3ccccc23)C1c1ccccc1 (stereo not given),23.1%
20,C#Cc1ccc(NC(=O)c2ccc(/C=C/C(=O)c3nccn3C)cc2)cc1,-54.6% (active)

row,SMILES,growth
1,O=C(Nc1ccccc1Cl)c1c[nH]c(=O)c(-c2ccc(N3CCCOC4(CC4)C3)cc2)c1,9.39% (active)
2,NNC(=S)N1N=C(c2cc3ccccc3o2)CC1c1c[nH]c2ccccc12 (stereo not given),15.3%
3,c1cc2[nH]ncc2cc1-c1nc2ccc3[nH]ncc3c2c2c1CCCC2,-3.32% (active)
4,CC/C=C\C[C@H](F)C/C=C1/C(=O)C=C[C@@H]1C/C=C\CCCC(=O)OC,17.9%
5,Nc1nc(Nc2ccccc2)c(C=Nc2ccccc2)c(=O)[nH]1,99.6%
6,O=C(CCl)c1ccc2c(c1)CCCC2,116%
7,COc1ccc(-c2c3c(cn2Cc2cccc(OC)c2)-c2oncc2CCC3)cc1,88.7%
8,O=C1Nc2ccccc2/C1=C/c1cn(CCCn2c3ccccc3c(=O)c3ccccc32)c2ccccc12,96.4%
9,COc1cc2ncnc(Nc3ccc(S(=O)(=O)Nc4cc(C)on4)cc3)c2cc1OCCCN1CCOCC1,103%
10,COC1OC2COC(c3ccccc3)OC2C(=O)C1NC(=O)c1ccccc1 (stereo not given),113%
11,CCOC(=O)c1n[nH]n2c1nc(=O)c1cnn(C)c12,113%
12,N=C(N)c1ccc(-c2ccc(-c3ccc(Cl)c(Cl)c3)o2)nc1,-17% (active)
13,COc1cc2cc(Oc3ccc(NC(=O)c4ccc(Cl)c(C(F)(F)F)c4)cc3)c(C)nc2cc1OC,6.44% (active)
14,COc1cccc(/C=N\Nc2ccc([N+](=O)[O-])cn2)c1O,26.4%
15,Cc1nc2ccc(Nc3nc(Cl)nc(N4CCOCC4)n3)cc2n1Cc1ccccc1,62.2%
16,CCOC(=O)/C(C#N)=C\c1c[nH]c2ccccc12,97.4%
17,C=C(C)[C@@H]1CC[C@]2(COCCCN)CC[C@]3(C)[C@H](CC[C@@H]4[C@@](C)(CCCNCCCN)[C@H](C(=C)C)CC[C@]43C)[C@@H]12,-53.8% [100 µM] (active)
18,COc1cc([C@@H]2c3cc4c(cc3C(O[C@@H]3O[C@@H]5CO[C@@H](c6cccs6)OC5[C@H](O)[C@H]3O)C3COC(=O)[C@@H]32)OCO4)cc(OC)c1O (stereo not given in full),-58.9% (active)
19,CN(C)Cc1cccs1,87.2%
20,CCOC(=O)NC(=S)n1oc(=O)c2ccccc21,106%
